Measurements published in PubChem BioAssay (NCI).
“And” between values parts separate entries of the source, which are not always exact repeats. Identical values can stand only once. Compounds without any hit were thinned out: in the full panel of roughly 83,000, 20% have a hit.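 Assay: single dose, 48 h. Readout: percent growth (0 = no net growth; negative = cell death). Active: <10.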 The source made the active and inactive calls.

Legend:
Assay in all cases: NCI-60 one-dose screen, 48 h (100 = growth as untreated, 0 = no growth, -100 = all killed)
Details in all cases: 10 µM unless noted
DU-145 prostate = tested on: DU-145 prostate
K-562 leukemia = tested on: K-562 leukemia
MALME-3M melanoma = tested on: MALME-3M melanoma
MDA-MB-231 breast = tested on: MDA-MB-231 breast
RXF 393 renal = tested on: RXF 393 renal
SF-268 CNS = tested on: SF-268 CNS
SF-295 CNS = tested on: SF-295 CNS
SF-539 CNS = tested on: SF-539 CNS
UACC-257 melanoma = tested on: UACC-257 melanoma
M14 melanoma = tested on: M14 melanoma

SMILES | growth (DU-145 prostate) | growth (K-562 leukemia) | growth (MALME-3M melanoma) | growth (MDA-MB-231 breast) | growth (RXF 393 renal) | growth (SF-268 CNS) | growth (SF-295 CNS) | growth (SF-539 CNS) | growth (UACC-257 melanoma) | growth (M14 melanoma)
Oc1ccccc1C=NCC1CCC(CN=Cc2ccccc2O)CC1 (stereo not given) | 3.17% (active) | 99.4% (inactive) | 113% (inactive) | 101% (inactive) | 76.4% (inactive) | 93.9% (inactive) | 71.6% (inactive) | 100% (inactive) | 102% (inactive) | 98.8% (inactive)
COc1ccc(CCN(C)CCCC(C#N)(c2ccc(OC)c(OC)c2)C(C)C)cc1OC (stereo not given) | 103% (inactive) and 96.6% (inactive) | 72.5% (inactive) and 95.2% (inactive) | 93.8% (inactive) and 102% (inactive) and 89.6% (inactive) | 85.2% (inactive) and 95.4% (inactive) and 99.3% (inactive) | 103% (inactive) and 96.2% (inactive) and 96.3% (inactive) | 97.4% (inactive) and 103% (inactive) and 96.2% (inactive) | 74.7% (inactive) and 67.2% (inactive) and 100% (inactive) | 107% (inactive) and 87.8% (inactive) and 110% (inactive) | 91.8% (inactive) and 96.1% (inactive) and 89.5% (inactive) | 102% (inactive) and 86.1% (inactive) and 94.2% (inactive)
CN1CCN(c2ccc3nc(-c4c(N)c5c(F)cccc5[nH]c4=O)[nH]c3c2)CC1 | 33.5% (inactive) and 29.3% (inactive) | -26.6% (active) and -24.4% (active) | 7.87% (active) and -13.5% (active) | 42.4% (inactive) and 52.5% (inactive) | -1.36% (active) and 26.3% (inactive) | 44.7% (inactive) and 48.9% (inactive) | 56.6% (inactive) and 71.6% (inactive) | 6.28% (active) and 11.5% (inactive) | -59.4% (active) and -18.1% (active) | -25.3% (active) and 2.34% (active)
CNC(=O)c1ccc(C)c(-n2c(C)cc(OCc3ccc(F)cc3F)c(Br)c2=O)c1 | 91.6% (inactive) and 95.9% (inactive) | 43% (inactive) and 80.7% (inactive) | 98.9% (inactive) and 95.9% (inactive) | 88.8% (inactive) and 93.1% (inactive) | 87.7% (inactive) | 81.6% (inactive) and 84.2% (inactive) | 68.9% (inactive) and 78.3% (inactive) | 89.5% (inactive) and 88.2% (inactive) | 70.5% (inactive) | 76.6% (inactive) and 98.4% (inactive)
ClC/C=C/CSc1ncnc2nc[nH]c12 | 110% (inactive) and 116% (inactive) | 82.1% (inactive) and 73.3% (inactive) | 116% (inactive) and 95.9% (inactive) | 109% (inactive) and 96.3% (inactive) | 109% (inactive) and 141% (inactive) | 103% (inactive) and 119% (inactive) | 101% (inactive) and 117% (inactive) | 101% (inactive) and 103% (inactive) | 118% (inactive) and 104% (inactive) | 104% (inactive) and 103% (inactive)
O=C1NC(=O)C2(CCc3ccccc32)N1 (stereo not given) | 123% (inactive) and 102% (inactive) | 116% (inactive) and 83.6% (inactive) | 97% (inactive) and 96.7% (inactive) | 106% (inactive) and 97.2% (inactive) | 95.3% (inactive) | 99% (inactive) and 107% (inactive) | 96.5% (inactive) and 96% (inactive) | 90% (inactive) and 105% (inactive) | 107% (inactive) and 86.1% (inactive) | 107% (inactive) and 96.5% (inactive)
CCCCCn1sc(=O)n(Cc2ccc(CNC(=O)C(C)c3ccc(CC(C)C)cc3)cc2)c1=O (stereo not given) | 99.9% (inactive) and -93.4% (active) | 2.12% (active) | 99.8% (inactive) and -72.1% (active) | 93.3% (inactive) and -54.7% (active) | -91.7% (active) | 94.5% (inactive) and -59.7% (active) | 94.3% (inactive) and 47.1% (inactive) | 93.6% (inactive) and -92.8% (active) | 96.7% (inactive) and -19.5% (active) | 95.2% (inactive) and -67.6% (active)
CCc1c(CC(=O)O)c2cc(C)ccc2n1Cc1ccc(Cl)cc1 | 106% (inactive) and 105% (inactive) | 152% (inactive) | 95.1% (inactive) and 200% (inactive) | 110% (inactive) and 100% (inactive) | 76.8% (inactive) | 96.3% (inactive) and 99.4% (inactive) | 91.6% (inactive) and 84.9% (inactive) | 97.4% (inactive) and 90.2% (inactive) | 87.7% (inactive) | 101% (inactive) and 85.4% (inactive)
COc1ccccc1NC(=O)OCC#CCOC(=O)Nc1ccccc1OC | 146% (inactive) and 96.5% (inactive) | 75% (inactive) and 57.3% (inactive) | 96.6% (inactive) | 102% (inactive) and 105% (inactive) | 102% (inactive) and 90.3% (inactive) | 116% (inactive) and 89.4% (inactive) | 105% (inactive) and 94% (inactive) | 99.9% (inactive) and 91.6% (inactive) | 100% (inactive) and 91.1% (inactive) | 106% (inactive) and 95.5% (inactive)
CN1C(=O)C(N=Nc2ccc([N+](=O)[O-])cc2)SC1=S (stereo not given) | 90.7% (inactive) and 89.2% (inactive) | 43.1% (inactive) | 80.1% (inactive) and 99.9% (inactive) | 76.7% (inactive) and 87% (inactive) | 80% (inactive) and 94.2% (inactive) | 65.2% (inactive) and 67.6% (inactive) | 185% (inactive) and 46.3% (inactive) | 67.2% (inactive) and 68.2% (inactive) | 76.3% (inactive) and 84.2% (inactive) | 59.6% (inactive) and 59.5% (inactive)
CCN(CC)CCC(CNc1ccnc2cc(Cl)ccc12)c1ccc(OC)cc1 (stereo not given) | 84.7% (inactive) and 96.7% (inactive) | 6.83% (active) and 1.92% (active) | -69.1% (active) and -65.7% (active) | 33.1% (inactive) and 44.1% (inactive) | 33.6% (inactive) and 38.1% (inactive) | 75.9% (inactive) and 76.8% (inactive) | 46.5% (inactive) and 1.95% (active) | -80.6% (active) and -66.8% (active) | -70% (active) and -74.4% (active) | -60.3% (active) and -78.3% (active)
O=C(c1ccc(Cl)cc1)C(NCCO)c1ccc(Cl)cc1 (stereo not given) | 108% (inactive) and 109% (inactive) | 90.3% (inactive) and 105% (inactive) | 90.2% (inactive) and 102% (inactive) | 96.3% (inactive) and 97.8% (inactive) | 94.9% (inactive) and 108% (inactive) | 99% (inactive) and 85.8% (inactive) | 96.8% (inactive) and 103% (inactive) | 114% (inactive) and 103% (inactive) | 100% (inactive) and 101% (inactive) | 101% (inactive) and 104% (inactive)
CCOC(=O)C(C(=O)OCC)C(c1ccccc1)N1CCN(c2ccccc2)CC1 (stereo not given) | 127% (inactive) and 109% (inactive) | 120% (inactive) and 93.5% (inactive) | 92.2% (inactive) | 109% (inactive) and 125% (inactive) | 102% (inactive) and 97.6% (inactive) | 110% (inactive) and 100% (inactive) | 108% (inactive) and 105% (inactive) | 111% (inactive) and 118% (inactive) | 98.6% (inactive) and 100% (inactive) | 102% (inactive) and 103% (inactive)
CC(C)(O)Cn1cc(-c2ccc3nc(OC4CC4)ccc3c2)c2c(N)ncnc21 | 102% (inactive) and 75.6% (inactive) | 88% (inactive) and 35.8% (inactive) | 70.2% (inactive) and 44.2% (inactive) | 69.2% (inactive) and 46.4% (inactive) | 73.3% (inactive) and 50.5% (inactive) | 91.2% (inactive) and 57.1% (inactive) | 79.2% (inactive) and 56.7% (inactive) | 81.6% (inactive) and 58.6% (inactive) | 70.8% (inactive) | 80.6% (inactive) and 62.3% (inactive)
c1ccc2c(CC3=NCCN3)cccc2c1 | 123% (inactive) and 114% (inactive) | 115% (inactive) and 107% (inactive) | 104% (inactive) and 113% (inactive) | 105% (inactive) and 109% (inactive) | 105% (inactive) and 102% (inactive) | 114% (inactive) and 109% (inactive) | 94.3% (inactive) and 100% (inactive) | 102% (inactive) and 95.8% (inactive) | 101% (inactive) and 97.1% (inactive) | 97.1% (inactive) and 99.3% (inactive)
